According to PubChem BioAssay (NCATS):
Where “and” joins values, the source holds several entries; their conditions need not be identical. Equal entries are not always repeated. Results filed as inconclusive are left out. Calls of active or inactive are those of the source. Unless noted, calls come from the whole dose curve; as a rule, active = well fitted curve in either direction with a large enough effect (not every such curve was filed as active); inconclusive = small, poorly fitted or top-dose-only effect, or another doubt; inactive = flat fitted curve, though single readings scatter.

Key:
[1] = target: Lysosomal acid glucosylceramidase (Homo sapiens) (UniProt P04062); experiment: Glucocerebrosidase-p2 (AID 348; in the data active = potency below about 10 µM; note: potency is the fitted concentration of half-maximal effect); settings: purified GBA, blue fluorogenic substrate, 40 min
Outline: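 Normal human glucocerebrosidase (0.2 nM) with blue fluorogenic substrate (80 uM final) in citrate/phosphate pH 5.9 with 10mM sodium taurocholate, 0.01% tween-20; 40 min RT, NaOH/glycine stop; fluorescence Ex 365/Em 440; AC50 from a titration from 0.6 nM upwards.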

[2] = AP1 Signaling Pathway (AID 357); settings: ME-180 AP-1-bla reporter, EGF-induced, beta-lactamase ratio, 5 h;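 note: ME-180 reporter cells stimulated with EGF at its EC50 level; % is set by controls: 0 for no effect and ±100 for the full control effect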
Outline: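 Read-out was the 460nm/530nm emission ratio (excitation 405nm) after CCF4 loading for 2.5 hours at room temperature. Cells carried an AP-1-driven beta-lactamase reporter, were stimulated with EC50 EGF plus compound for 5 hours, and AC50 values came from titrations.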

[3] = target: Cytochrome P450 1A2 (Homo sapiens) (UniProt P05177); experiment: p450-cyp1a2 (AID 410; calls by dose curve; note: potency is the fitted concentration of half-maximal effect)
Outline: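 Luminescent demethylation readout: Luciferin-ME (100uM, equal to Km) turned over by 20nM CYP1A2 for 60 min at room temperature after NADPH regeneration addition, following 10 min compound preincubation. Normalization used 57 uM furafylline as full inhibition.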

[4] = NFAT Signaling Pathway (AID 444); settings: Jurkat NFAT-bla M1, carbachol, beta-lactamase ratio, 5 h; at 7.69 µM (top of the series) unless noted;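 note: carbachol stimulus at about its EC50 of 1 µM final; % is set by controls: 0 for no effect and ±100 for the full control effect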
Outline: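 Read-out: CCF4 FRET ratio (460 nm/530 nm) after 1 h RT dye loading, used for %activity and AC50 from titration series. Cells: Jurkat NFAT-β-lactamase/M1 line, treated with compound plus 1 uM carbachol for 5 h, 37 °C.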

[5] = Stat Signaling Pathway (AID 446); settings: ME-180 (cervical carcinoma) SIE beta-lactamase reporter, IL-6 stimulated, 5 h;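 note: ME-180 cervical cancer cells given 40 pM IL-6 alongside compound; SIE-controlled beta-lactamase reporter measured as 460/530 nm FRET emission ratio; % is set by controls: 0 for no effect and ±100 for the full control effect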
Outline: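 Normalization used AC90 stimulation (300 pM IL-6) and AC90 inhibition (125 nM pan-JAK inhibitor at 40 pM IL-6). The underlying signal is SIE-driven beta-lactamase in ME-180 cells after 5 h IL-6 exposure with compound.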

[6] = target: Glucocorticoid receptor (Homo sapiens) (UniProt P04150); experiment: GR-GFP Redistribution (AID 450;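 active = compounds whose dose series gives a full or clear partial fitted curve of increased nuclear translocation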; note: potency is the fitted concentration of half-maximal effect); settings: U2OS GR-GFP nuclear translocation, laser cytometry, 2 h
[7] = target: Glucocorticoid receptor (Homo sapiens) (UniProt P04150); experiment: GR-EFC Redistribution (AID 451; calls by dose curve; note: potency is the fitted concentration of half-maximal effect); settings: CHO-K1 GR-EFC translocation, beta-gal luminescence, 2 h
Outline: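 Translocation of GR-ED fusion to nuclear EA restores b-gal, read by luminescence after 1 h room-temperature detection. Engineered CHO-K1 biosensor cells, 1,000/well, exposed 2 h at 37 C to titrations up to 46 uM final.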

[8] = target: Mitogen-activated protein kinase 10 (Mus musculus) (UniProt Q61831); experiment: JNK3 AlphaScreen Assay (AID 530);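 note: kinase came from lysate of stimulated human HepG2 cells; signal reports phosphorylation of biotinylated GST-cJun 1-79 at Ser73 with 10 µM ATP; % is set by controls: 0 for no effect and ±100 for the full control effect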
Outline: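 qHTS titrations with 15 min compound pre-incubation before adding ATP (10 uM final). Read-out: AlphaScreen of Ser73-phosphorylated biotin-GST-cJun using HepG2 lysate JNK3 activated by IL-1β and TNFα.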

[9] = target: 3',5'-cyclic-AMP phosphodiesterase 4B (Homo sapiens) (UniProt Q07343); experiment: qHTS Assay for Inhibitors of PDE-IV (AID 607; active = well fitted activation curve with a large enough effect in the main read-out, with a control signal flat, not every such curve was filed as active; note: % of control where 0% means no effect)
Outline: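 HEK293 ACTOne cells with CNG channel (1000/well), endogenous PDE4; membrane potential dye, compounds up to 22.9 uM final. Fluorescence Ex 535/Em 590; RO 20-1724 (100 uM final) as reference.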

[10] = qHTS Assay for Lipid Storage Modulators (AID 1519; calls by dose curve; note: potency is the fitted concentration of half-maximal effect); settings: Drosophila S3 cells, BODIPY lipid droplet/cell ratio, laser cytometry, cells loaded with oleic acid; for activity change, negative = inhibition: at 57.5 µM (top of the series)
Outline: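 Cells seeded at 5,000 per well were treated with compounds over a concentration series and loaded with oleic acid (400 uM, as added). Lipid droplet fluorescence (488 nm excitation, 500-530 nm channel) was read by laser-scanning cytometry and normalized to 20 uM Triacsin C.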

[11] = target: Dual specificity protein kinase CLK4 (Homo sapiens) (UniProt Q9HAZ1); experiment: qHTS Assay for Inhibitors of CDC-like Kinase 4 (Kinase-Glo Assay) (AID 1770; active = well fitted curve in the direction sought with a large enough effect; an effect the other way counts as inactive or inconclusive; note: % is set by controls: 0 for no effect and ±100 for the full control effect; nearly all actives have a fitted effect of over 65% in size)
Outline: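 Substrate mix (RS peptide 100 uM, ATP 1 uM) dispensed, compound pinned in, then Clk4 added to 25 nM final. Incubated 4.5 h at RT; Kinase-Glo reagent added, luminescence read after 5 min.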

[12] = target: Dual specificity protein kinase CLK4 (Homo sapiens) (UniProt Q9HAZ1); experiment: qHTS Assay for Inhibitors of CDC-like Kinase 4 (ADP-FP Assay) (AID 1795; active = well fitted curve in the direction sought with a large enough effect; an effect the other way counts as inactive or inconclusive;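 note: recombinant human CLK4 phosphorylating RS repeat peptide at 1 µM ATP; % is set by controls: 0 for no effect and ±100 for the full control effect; nearly all actives have a fitted effect of over 60% in size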)
Outline: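 Clk4 6.25 nM; RS peptide 100 uM; ATP 1 uM; 25 mM Tris pH 7.5, 10 mM MgCl2; 1 h reaction. ADP detected via antibody/orange tracer FP displacement; TG003 positive control.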

[13] = target: Ubiquitin carboxyl-terminal hydrolase 1 (Homo sapiens) (UniProt O94782); experiment: Inhibitors of USP1/UAF1: Pilot qHTS (AID 504865; active = well fitted curve in the direction sought with a large enough effect; an effect the other way counts as inactive or inconclusive;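 note: rhodamine fluorescence freed from ubiquitin-rhodamine substrate followed over time; top concentration of the series differs between compounds; % is set by controls: 0 for no effect and ±100 for the full control effect; nearly all actives have a fitted effect of over 35% in size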)
Outline: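 In 50mM HEPES pH 7.8 containing 0.5mM EDTA, 1mM TCEP, 0.1 mg/ml BSA and 0.01% Tween-20, 1nM USP1/UAF1 is exposed to compound for 15 min, then Ub-Rho (150nM final) is added and fluorescence is read over time.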

[14] = target: Cytochrome P450 2D6 (Homo sapiens) (UniProt P10635); experiment: qHTS Assay for Inhibitors and Substrates of Cytochrome P450 2D6 (AID 891; active = well fitted curve in the direction sought with a large enough effect; an effect the other way counts as inactive or inconclusive; note: potency is the fitted concentration of half-maximal effect; nearly all actives have a fitted effect of over 60% in size)
Outline: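 Luminescent read-out of luciferin formed by 5 nM human CYP2D6 demethylating 30 uM Luciferin-ME EGE (Km level) over 60 min at room temperature after NADPH regeneration addition. Data normalized to full inhibition by 1.43 uM quinidine.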

[15] = target: Dual specificity protein kinase CLK4 (Homo sapiens) (UniProt Q9HAZ1); experiment: qHTS Assay for Inhibitors of CDC-like Kinase 4 (ADP-Glo Assay) (AID 1771; active = well fitted curve in the direction sought with a large enough effect; an effect the other way counts as inactive or inconclusive; note: potency is the fitted concentration of half-maximal effect; nearly all actives have a fitted effect of over 70% in size)
Outline: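 ADP production was read by ADP-Glo luminescence after residual ATP depletion, following 1 h room-temperature reaction of 25 nM Clk4, 1 uM ATP and 100 uM RS peptide with MgCl2, EGTA, DTT and Triton X-100.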

[16] = target: Cytochrome P450 3A4 (Homo sapiens) (UniProt P08684); experiment: qHTS Assay for Inhibitors and Substrates of Cytochrome P450 3A4 (AID 884; active = well fitted curve in the direction sought with a large enough effect; an effect the other way counts as inactive or inconclusive; note: potency is the fitted concentration of half-maximal effect; nearly all actives have a fitted effect of over 50% in size)
Outline: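 Luminescent readout of luciferin produced by CYP3A4 (20 nM) dealkylation of Luciferin-PPXE, 25 uM (its KM). NADPH-driven reaction ran 60 min at RT after 10 min compound preincubation; data scaled to 57 uM ketoconazole as 100% inhibition.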

[17] = target: Cytochrome P450 3A4 (Homo sapiens) (UniProt P08684); experiment: qHTS Assay for Activators of Cytochrome P450 3A4 (AID 885; active = well fitted curve in the direction sought with a large enough effect; an effect the other way counts as inactive or inconclusive; note: nearly all actives have a fitted effect of over 65% in size)
Outline: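 Human CYP3A4 dealkylates Luciferin-PPXE to luciferin, which luciferase detection converts to light. Substrate was at its KM (25uM), buffer 200mM KPO4, reaction 60 min at RT.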

[18] = Confirmation and Secondary Assay for Modulators of Hemoglobin Beta Chain Splicing at IVS2 654 locus (AID 910; active = well fitted curve in the direction sought with a large enough effect; an effect the other way counts as inactive or inconclusive;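 note: HeLa cells stably carrying EGFP split by mutant beta-globin IVS2-654 intron; per-well total GFP intensity by laser scanning cytometry after 2-day treatment; % of control where 0% means no effect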)
Outline: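 Readout: per-well total peak green fluorescence (488 nm ex, 500–520 nm em) from objects 5–250 µm, reflecting correct splicing of an EGFP-654 reporter. Compounds were applied for 2 days at 37 °C to overnight-plated HeLa EGFP-654 cells; controls were DMSO and 500 nM IVS2-654 PNA.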

[19] = Confirmation and Secondary Assay for Modulators of Hemoglobin Beta Chain Splicing at IVS2 705 locus (AID 930; active = well fitted curve in the direction sought with a large enough effect; an effect the other way counts as inactive or inconclusive;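 note: HeLa cells stably expressing the EGFP-705 splicing reporter; % of control where 0% means no effect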)
Outline: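 Restored EGFP fluorescence after 2-day compound exposure reports splicing correction in IVS2-705 EGFP reporter HeLa cells; positive control was 500 nM splice-blocking PNA oligo. Signal measured as well total peak GFP intensity (488 nm excitation).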

[20] = at 7.69 µM (top of the series) unless noted
[21] = measured here: cell count channel max response
[22] = measured here: lipid channel max response

Chain of Ubiquitin carboxyl-terminal hydrolase 1 (Homo sapiens) (O94782 whole entry, looked up): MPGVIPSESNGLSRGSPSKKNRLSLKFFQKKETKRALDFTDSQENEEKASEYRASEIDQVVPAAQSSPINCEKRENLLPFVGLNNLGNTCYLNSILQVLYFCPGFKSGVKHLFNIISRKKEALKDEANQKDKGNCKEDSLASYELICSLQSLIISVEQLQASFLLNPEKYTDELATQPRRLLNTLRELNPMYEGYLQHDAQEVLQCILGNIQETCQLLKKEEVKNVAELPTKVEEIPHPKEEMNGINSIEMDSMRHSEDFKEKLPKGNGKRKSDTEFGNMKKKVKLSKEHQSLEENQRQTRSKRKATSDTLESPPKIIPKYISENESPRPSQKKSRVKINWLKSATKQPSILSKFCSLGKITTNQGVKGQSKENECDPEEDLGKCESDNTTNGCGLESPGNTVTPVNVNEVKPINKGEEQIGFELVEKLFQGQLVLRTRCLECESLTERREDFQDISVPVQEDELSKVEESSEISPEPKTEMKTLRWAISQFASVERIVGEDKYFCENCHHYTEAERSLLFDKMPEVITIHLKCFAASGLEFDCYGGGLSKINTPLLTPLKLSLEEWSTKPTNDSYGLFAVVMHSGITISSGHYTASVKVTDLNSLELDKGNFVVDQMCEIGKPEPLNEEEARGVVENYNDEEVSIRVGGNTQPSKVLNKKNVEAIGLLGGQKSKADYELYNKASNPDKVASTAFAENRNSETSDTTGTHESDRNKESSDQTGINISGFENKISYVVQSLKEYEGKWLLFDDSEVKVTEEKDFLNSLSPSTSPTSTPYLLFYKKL
Chain of Glucocorticoid receptor (Homo sapiens) (P04150 whole entry, looked up, the tested form may be a part): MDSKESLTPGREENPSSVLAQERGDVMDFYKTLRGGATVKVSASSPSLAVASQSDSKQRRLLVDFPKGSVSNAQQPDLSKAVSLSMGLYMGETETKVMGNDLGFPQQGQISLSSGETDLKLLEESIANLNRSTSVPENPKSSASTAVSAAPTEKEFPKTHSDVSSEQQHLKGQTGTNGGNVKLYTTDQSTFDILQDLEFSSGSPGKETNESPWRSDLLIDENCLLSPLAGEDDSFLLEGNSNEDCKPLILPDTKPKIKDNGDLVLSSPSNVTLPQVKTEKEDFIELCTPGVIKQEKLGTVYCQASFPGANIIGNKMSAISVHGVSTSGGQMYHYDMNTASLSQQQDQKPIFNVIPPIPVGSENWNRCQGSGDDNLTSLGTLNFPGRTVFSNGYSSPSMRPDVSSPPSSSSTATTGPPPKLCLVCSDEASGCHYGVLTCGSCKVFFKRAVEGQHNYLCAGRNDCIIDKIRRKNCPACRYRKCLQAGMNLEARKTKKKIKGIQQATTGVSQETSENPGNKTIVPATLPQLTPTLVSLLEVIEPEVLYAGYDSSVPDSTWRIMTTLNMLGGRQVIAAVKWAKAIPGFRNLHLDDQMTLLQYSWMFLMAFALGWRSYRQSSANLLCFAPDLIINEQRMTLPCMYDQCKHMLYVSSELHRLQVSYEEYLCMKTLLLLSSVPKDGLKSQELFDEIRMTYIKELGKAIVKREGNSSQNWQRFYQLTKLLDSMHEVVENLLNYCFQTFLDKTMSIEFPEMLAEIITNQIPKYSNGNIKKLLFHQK
Chain of Cytochrome P450 1A2 (Homo sapiens) (P05177 whole entry, looked up): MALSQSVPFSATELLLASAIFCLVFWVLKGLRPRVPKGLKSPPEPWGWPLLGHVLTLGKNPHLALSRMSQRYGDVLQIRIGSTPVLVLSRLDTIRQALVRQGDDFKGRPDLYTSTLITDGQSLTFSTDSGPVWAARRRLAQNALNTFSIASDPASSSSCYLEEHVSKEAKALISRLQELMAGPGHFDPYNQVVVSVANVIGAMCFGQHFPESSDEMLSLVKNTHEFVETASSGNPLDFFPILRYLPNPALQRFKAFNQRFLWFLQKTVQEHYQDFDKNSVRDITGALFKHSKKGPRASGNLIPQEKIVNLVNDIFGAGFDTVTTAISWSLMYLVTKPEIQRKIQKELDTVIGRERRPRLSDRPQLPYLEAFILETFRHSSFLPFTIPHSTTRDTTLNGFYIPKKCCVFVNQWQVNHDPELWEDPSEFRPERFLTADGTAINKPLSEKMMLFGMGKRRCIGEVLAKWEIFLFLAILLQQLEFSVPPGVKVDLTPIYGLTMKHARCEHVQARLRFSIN
Chain of Cytochrome P450 2D6 (Homo sapiens) (P10635 whole entry, looked up): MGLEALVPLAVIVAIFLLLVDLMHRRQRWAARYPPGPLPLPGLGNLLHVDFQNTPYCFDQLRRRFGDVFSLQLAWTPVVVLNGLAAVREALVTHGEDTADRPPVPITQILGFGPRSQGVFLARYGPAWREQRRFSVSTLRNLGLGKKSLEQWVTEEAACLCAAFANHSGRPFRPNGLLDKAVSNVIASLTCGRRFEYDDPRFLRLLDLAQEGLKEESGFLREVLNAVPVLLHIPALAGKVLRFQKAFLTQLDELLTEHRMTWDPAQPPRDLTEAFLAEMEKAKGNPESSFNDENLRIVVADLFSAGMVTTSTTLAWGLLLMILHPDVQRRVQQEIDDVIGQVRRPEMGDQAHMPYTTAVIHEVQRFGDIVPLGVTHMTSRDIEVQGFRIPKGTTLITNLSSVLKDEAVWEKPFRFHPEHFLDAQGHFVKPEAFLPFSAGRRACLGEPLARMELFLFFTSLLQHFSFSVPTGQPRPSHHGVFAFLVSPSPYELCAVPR
Chain of Cytochrome P450 3A4 (Homo sapiens) (P08684 whole entry, looked up): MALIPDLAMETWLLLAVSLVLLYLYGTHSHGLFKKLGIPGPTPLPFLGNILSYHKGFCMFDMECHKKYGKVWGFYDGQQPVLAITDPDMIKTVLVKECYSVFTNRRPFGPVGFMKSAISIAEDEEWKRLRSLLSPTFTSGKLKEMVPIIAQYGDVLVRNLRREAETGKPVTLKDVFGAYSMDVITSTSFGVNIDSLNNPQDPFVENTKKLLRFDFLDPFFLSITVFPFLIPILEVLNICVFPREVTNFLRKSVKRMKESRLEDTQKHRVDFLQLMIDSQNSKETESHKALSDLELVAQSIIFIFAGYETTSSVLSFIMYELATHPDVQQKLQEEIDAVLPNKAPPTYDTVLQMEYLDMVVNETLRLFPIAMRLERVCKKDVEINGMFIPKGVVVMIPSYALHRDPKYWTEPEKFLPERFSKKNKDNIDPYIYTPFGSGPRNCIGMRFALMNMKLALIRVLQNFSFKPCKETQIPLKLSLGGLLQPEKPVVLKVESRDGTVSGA
Chain of 3',5'-cyclic-AMP phosphodiesterase 4B (Homo sapiens) (Q07343 whole entry, looked up): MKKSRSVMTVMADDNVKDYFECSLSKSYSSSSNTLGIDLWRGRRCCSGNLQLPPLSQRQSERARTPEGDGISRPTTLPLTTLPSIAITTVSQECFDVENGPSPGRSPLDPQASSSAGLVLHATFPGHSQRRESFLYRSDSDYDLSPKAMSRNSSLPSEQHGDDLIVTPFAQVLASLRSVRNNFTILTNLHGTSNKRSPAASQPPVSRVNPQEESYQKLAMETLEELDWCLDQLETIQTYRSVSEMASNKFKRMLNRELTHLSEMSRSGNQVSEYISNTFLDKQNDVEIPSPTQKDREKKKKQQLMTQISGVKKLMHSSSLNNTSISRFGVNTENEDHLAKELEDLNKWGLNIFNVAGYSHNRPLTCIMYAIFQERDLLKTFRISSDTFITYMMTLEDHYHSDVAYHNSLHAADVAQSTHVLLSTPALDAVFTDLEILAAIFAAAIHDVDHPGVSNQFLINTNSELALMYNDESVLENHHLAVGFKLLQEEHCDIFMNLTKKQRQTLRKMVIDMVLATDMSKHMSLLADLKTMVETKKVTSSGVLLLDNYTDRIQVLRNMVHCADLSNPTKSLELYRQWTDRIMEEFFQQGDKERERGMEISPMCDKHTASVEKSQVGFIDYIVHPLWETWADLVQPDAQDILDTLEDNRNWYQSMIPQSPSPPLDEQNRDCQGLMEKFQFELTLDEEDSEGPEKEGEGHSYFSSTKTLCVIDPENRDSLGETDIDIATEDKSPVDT
Chain of Lysosomal acid glucosylceramidase (Homo sapiens) (P04062 whole entry, looked up): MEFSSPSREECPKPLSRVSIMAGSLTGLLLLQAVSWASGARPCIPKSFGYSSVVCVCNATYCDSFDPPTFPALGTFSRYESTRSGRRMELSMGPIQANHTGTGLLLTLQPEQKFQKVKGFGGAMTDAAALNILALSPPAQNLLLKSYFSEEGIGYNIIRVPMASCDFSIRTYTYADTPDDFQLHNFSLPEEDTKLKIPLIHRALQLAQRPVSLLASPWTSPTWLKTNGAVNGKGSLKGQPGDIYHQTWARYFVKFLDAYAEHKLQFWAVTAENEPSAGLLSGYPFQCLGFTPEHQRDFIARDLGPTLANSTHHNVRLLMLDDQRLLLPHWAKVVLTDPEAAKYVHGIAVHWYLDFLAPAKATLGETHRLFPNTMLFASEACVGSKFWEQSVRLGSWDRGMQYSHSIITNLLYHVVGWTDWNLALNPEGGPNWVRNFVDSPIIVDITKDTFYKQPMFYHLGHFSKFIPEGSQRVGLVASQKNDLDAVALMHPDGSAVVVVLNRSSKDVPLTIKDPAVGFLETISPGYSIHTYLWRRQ
Chain of Dual specificity protein kinase CLK4 (Homo sapiens) (Q9HAZ1 whole entry, looked up): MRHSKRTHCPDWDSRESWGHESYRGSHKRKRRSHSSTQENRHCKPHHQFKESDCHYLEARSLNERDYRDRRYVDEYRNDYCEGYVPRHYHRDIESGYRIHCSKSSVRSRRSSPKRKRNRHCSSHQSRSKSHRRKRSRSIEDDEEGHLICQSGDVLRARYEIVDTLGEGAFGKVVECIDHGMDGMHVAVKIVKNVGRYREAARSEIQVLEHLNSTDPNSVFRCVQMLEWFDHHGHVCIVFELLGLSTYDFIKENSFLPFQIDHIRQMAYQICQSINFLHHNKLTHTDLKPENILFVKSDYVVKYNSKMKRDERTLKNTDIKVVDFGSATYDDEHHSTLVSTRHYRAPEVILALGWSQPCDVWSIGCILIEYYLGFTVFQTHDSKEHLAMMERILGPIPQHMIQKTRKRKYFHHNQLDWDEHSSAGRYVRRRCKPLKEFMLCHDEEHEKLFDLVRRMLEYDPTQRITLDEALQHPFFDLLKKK

CN1CCN(c2ncc3nc(-c4cccc(C#N)c4)c(=O)n(C)c3n2)CC1
0.187%: max response [10, 21]
active: Potency [3] 12.6 µM
inactive: Potency [1] > 11.4 µM | activity change, negative = inhibition [2, 20] 0.861% | activity change, negative = inhibition [4] 13.1% | activity, negative = inhibition [5, 20] -0.0628% | Potency [6] > 9.22 µM | Potency [7] > 46 µM | Potency [8] | Potency [9] | activity change, negative = inhibition [10] 1.68% | Potency [11] | Potency [12] | Potency [13]
0.284%: max response [10, 22]

CN1CCCC[C@@H]1CCN1c2ccccc2Sc2ccc(S(C)=O)cc21 (some centres not stated)
inactive: activity change, negative = inhibition ([2]; at 7.69 µM (top of the series)) -6.82% | activity change, negative = inhibition ([2]; at 17.2 µM (top of the series)) 10.1% | activity, negative = inhibition ([5]; at 7.69 µM (top of the series)) 0.0805% | activity, negative = inhibition ([5]; at 17.2 µM (top of the series)) -1.79%

COC(=O)C1=CO[C@@H](C)[C@H]2CN3CCc4c([nH]c5ccccc45)[C@@H]3C[C@H]12
active: Potency [14] 2 nM and 7.9 nM

COc1ccccc1-c1nccc(NCc2ccccc2)n1
active: Potency [14] 3.98 µM

N#Cc1cccc(-c2ccc3ncnc(NCc4ccccc4)c3c2)c1
active: Potency [15] 8.91 µM

COc1ccc2[nH]cc(CCNc3ncnc4ccc(-c5ccccc5CN(C)C)cc34)c2c1
-2.58%: max response [10, 21]
inactive: Potency [1] > 11.4 µM | activity change, negative = inhibition [2, 20] -1.42% | activity change, negative = inhibition [4] -18.9% | activity, negative = inhibition [5, 20] 0.00328% | Potency [6] > 46 µM | Potency [7] > 46 µM | Potency [8] | Potency [9] | Potency [17] | Potency [18] | activity change, negative = inhibition [10] 7.35% | Potency [13]
5.15%: max response [10, 22]
active: Potency [3] 31.6 µM | Potency [16] 1.58 µM

Cc1cccc(CNc2ccnc(-c3ccccc3CN(C)C)n2)c1
-8.06%: max response [10, 21]
inactive: Potency [1] 11.5 µM | activity change, negative = inhibition [2, 20] -18% | activity change, negative = inhibition [4] -18.8% | activity, negative = inhibition [5, 20] -5.22% | Potency [7] > 46 µM | Potency [8] | Potency [17] | Potency [18] | outcome [19] | activity change, negative = inhibition [10] 3.61% | Potency [13]
active: Potency [3] 3.16 µM | Potency [14] 2.51 µM
-5.18%: max response [10, 22]

CS(=O)(=O)N1CCC[C@@]2(CCN(C(c3ccccc3)c3ccccc3)C2)C1
-82.6%: max response [10, 22]
inactive: Potency [1] > 11.4 µM | activity change, negative = inhibition [2, 20] 5.41% | activity change, negative = inhibition [4] -7.94% | activity, negative = inhibition [5, 20] 1.66% | Potency [7] > 46 µM | Potency [8] | Potency [9] | Potency [17]
active: Potency [3] 25.1 µM | Potency [14] 3.98 µM | Potency [10] 7.94 µM
-26.7%: max response [10, 21]

CS(=O)(=O)Nc1cccc(-c2nc(N3CCOCC3)c3ccccc3n2)c1
-22%: max response [10, 22]
active: Potency [3] 5.01 µM | Potency [16] 1.58 µM
inactive: Potency [1] > 11.4 µM | activity change, negative = inhibition [2, 20] -11.2% | activity change, negative = inhibition [4] 27.4% | activity, negative = inhibition [5, 20] -10.3% | Potency [6] > 46 µM | Potency [7] > 46 µM | Potency [8] | Potency [17] | Potency [18] | outcome [19] | activity change, negative = inhibition [10] 2.88% | Potency [13]
-24.3%: max response [10, 21]
